These results are taken from the supplement of paper PMC7156485.

A number with no mark means an inactive call.
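Also: TDF is a line of transformed human dermal fibroblasts of mesenchymal origin.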

The first assay concerns TDF. As to the kind of experiment: H1.0 immunofluorescence intensity relative to DMSO (% of DMSO); higher = stronger H1.0 induction, active = 120 or more. The settings on record: concentration: 10 µM; 24 h. The essentials:
(§1)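 Compounds were applied at 10 µM for 24 h at 37 °C, in triplicate, to HCC1569 and TDF cells. The cells were then fixed and stained for H1.0, and nuclei were counterstained with DAPI. Nuclear H1.0 intensity or cell number is reported relative to the plate control as a percent, taking the median of replicates. Smoothing for positional effects was applied to HCC1569 values only.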
For the compound `CCNC(=O)CC[C@H](N)C(=O)O` [L-Theanine], the H1.0 immunofluorescence intensity was 102.

For the compound `CCCC1OC2CC3C4CCC5=CC(=O)C=CC5(C)C4C(O)CC3(C)C2(C(=O)CO)O1` (configuration not stated) [Budesonide], the H1.0 immunofluorescence intensity is 82.

As for `Cl.NCCc1ccc(O)c(O)c1` [Dopamine hydrochloride], the H1.0 immunofluorescence intensity is 93.5.

In the case of `CN1C(CC(=O)c2ccccc2)CCCC1CC(O)c1ccccc1` (configuration not stated) [Lobeline], the H1.0 immunofluorescence intensity is 94.9.

Turning to `Cl.c1ccc(C2CN3CCSC3=N2)cc1` (single isomer, unassigned; (-)) [(-)-Tetramisole hydrochloride], the H1.0 immunofluorescence intensity is 92.4.

As to `NCCS(=O)O` [Hypotaurine], the H1.0 immunofluorescence intensity was 96.6.

In a further assay the test system is HCC1569. As to the kind of experiment: H1.0 immunofluorescence intensity relative to DMSO (% of DMSO); higher = stronger H1.0 induction, active = 140 or more. The settings on record: concentration: 10 µM; 24 h. The essentials: as §1
As for `O=C(Nc1ccc(Oc2ccnc3[nH]ccc23)c(F)c1)c1cccn(-c2ccc(F)cc2)c1=O`, the H1.0 immunofluorescence intensity is 111.

As for `CCCCCC=CCC=CCC=CCCCCC(=O)O` [γ-Linolenic acid (18:3 n-6)], the H1.0 immunofluorescence intensity is 98.8.

Consider `CCCCCCCCC(O)C=CC=CC=CC(O)CCCC(=O)O` (configuration not stated) [Leukotriene B3], for which the H1.0 immunofluorescence intensity is 104.

In the case of `Cc1nc(Nc2ncc(C(=O)Nc3c(C)cccc3Cl)s2)cc(N2CCN(CCO)CC2)n1` [Dasatinib], the H1.0 immunofluorescence intensity is 171 (active).

Consider `O=C1NC(=O)C(c2cn(CCCn3ccnc3)c3ccccc23)=C1Nc1ccccc1` [PKCb Inhibitor], for which the H1.0 immunofluorescence intensity was 104.

In the case of `O=C(CCCN1CCC(O)(c2ccc(Cl)cc2)CC1)c1ccc(F)cc1` [Haloperidol], the H1.0 immunofluorescence intensity was 117.
